Screening results deposited in PubChem by The Scripps Research Institute Molecular Screening Center.
CHRM1 antagonist = human M1 muscarinic receptor antagonists, primary screen, CHO-K1 cells, Fluo-8 calcium fluorescence, 1536-well | Muscarinic acetylcholine receptor M1 (Homo sapiens), P11229 | CHO-K1 hM1, ACh EC80 antagonist | inhibition, % at 3 µM | actives 1.3% (n = 360,000) | AID 588852, 2011;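 active = percent inhibition above its own plate's cutoff, namely the mean of that plate's compound wells plus 3 SD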;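 note: peak over basal fluorescence ratio during 140 s after agonist addition; 0% = ACh EC80 plus DMSO and 100% = DMSO alone without agonist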
Target sequence (P11229 whole entry, looked up): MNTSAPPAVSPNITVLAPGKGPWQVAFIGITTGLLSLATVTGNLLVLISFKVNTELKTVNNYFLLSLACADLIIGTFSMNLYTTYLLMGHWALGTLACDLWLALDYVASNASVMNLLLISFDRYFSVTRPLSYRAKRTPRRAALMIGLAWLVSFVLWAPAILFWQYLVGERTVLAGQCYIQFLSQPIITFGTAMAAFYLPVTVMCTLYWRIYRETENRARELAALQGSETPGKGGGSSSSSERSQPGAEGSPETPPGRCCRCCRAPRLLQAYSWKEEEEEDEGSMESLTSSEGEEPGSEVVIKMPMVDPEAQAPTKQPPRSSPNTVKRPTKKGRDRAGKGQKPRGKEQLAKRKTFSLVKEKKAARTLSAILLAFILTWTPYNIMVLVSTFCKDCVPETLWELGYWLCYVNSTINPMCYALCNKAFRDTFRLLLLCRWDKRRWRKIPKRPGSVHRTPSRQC
CHO-K1 Ca antag = M1 antagonist counterscreen hit in parental CHO-K1 cells; ATP-induced calcium, Fluo-8 fluorescence; inhibition, % at 3 µM; actives 0.6% (n = 360,000); AID 602250;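 active = inhibition above a per-plate cutoff, the plate's mean sample inhibition plus 3 SD, cut at about 24% in these data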;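 note: 0% = DMSO plus EC80 ATP and 100% = DMSO alone without ATP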
M1 PAM parental = nonselective calcium activators in parental CHO-K1 cells, primary screen, counter-screen for M1 PAM project, cell-based, Fluo-8 calcium fluorescence, full deck, 1536-well; ATP EC20; 0% at ATP EC20, 100% at ATP max; activation, % at 3 µM; actives 0.02% (n = 360,000); AID 602247, 2012;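 active = activation above the run cutoff, the mean activation of all test compounds plus 3 SD, cut at about 40% in these data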;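 note: peak over basal fluorescence ratio in a 140 s read after ATP addition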
M1 PAM = human M1 muscarinic receptor positive allosteric modulators, primary screen, CHO-K1 cells, Fluo-8 calcium fluorescence, 1536-well; activation, % at 3 µM; actives 0.088% (n = 360,000); CHO-K1 hM1, ACh EC20; 0% = ACh EC20, 100% = maximal ACh; Muscarinic acetylcholine receptor M1 (Homo sapiens), P11229; in the data active = activation above about 19%, passing the limit was not always enough
M1 ag parental = counter-screen for M1 agonists: effect in parental CHO-K1 cells. Fluo-8 calcium fluorescence; scaled to maximal ATP response, vehicle zero. actives 0.48% (n = 360,000). activation, % at 3 µM; in the data active = activation above about 15%;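 note: untransfected CHO-K1 host cells lacking M1 receptor as counterscreen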
M1 ag = human M1 muscarinic receptor agonists, primary screen, Fluo-8 calcium fluorescence, CHO-K1 cells, HTS; Muscarinic acetylcholine receptor M1 (Homo sapiens), P11229; CHO-K1 hM1, agonist mode; 0% DMSO, 100% acetylcholine EC100; activation, % at 3 µM; actives 0.33% (n = 360,000); AID 588814, 2011;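 active = activation above the run's mean compound activation plus 3 SD, cut at about 16% in these data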;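 note: peak over basal fluorescence ratio within a 140 s kinetic read after compound addition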
* = called active by the depositor. The list is not random: actives were taken first. Their share in the collection is about 2.4%.

Results for Cc1c(Cl)cccc1NC(=O)CCNC(=O)N1CC(=O)Nc2ccccc21 ?
CHRM1 antagonist: -5; CHO-K1 Ca antag: -11; M1 PAM parental: 22; M1 PAM: 7; M1 ag parental: 0; M1 ag: -1

How did CN=c1scc(C)n1/N=C/c1cc(Br)c(O)c(OC)c1 do in these assays?
CHRM1 antagonist: -9; CHO-K1 Ca antag: -12; M1 PAM parental: 8; M1 PAM: 5; M1 ag parental: 0; M1 ag: -5

How did CCN(CC)C1CCN(C(=O)c2cc(COc3ccccc3SC)on2)C1 (stereo not drawn) do in these assays?
CHRM1 antagonist: 56*; CHO-K1 Ca antag: -8; M1 PAM parental: 7; M1 PAM: -17; M1 ag parental: 1; M1 ag: 1

Results for CC(Nc1nc(-c2cccnc2)nc2ccccc12)c1ccc(F)cc1 (stereo not drawn) ?
CHRM1 antagonist: 21*; CHO-K1 Ca antag: -7; M1 PAM parental: -2; M1 PAM: -17; M1 ag parental: 2; M1 ag: -10

How did O=C(NC(=S)N1CCCC(C(F)(F)F)C1)c1ccc(F)cc1 (stereo not drawn) do in these assays?
CHRM1 antagonist: -1; CHO-K1 Ca antag: -12; M1 PAM parental: 0; M1 PAM: 7; M1 ag parental: 1; M1 ag: -4

Results for CCOC(=O)[C@@H]1[C@H]2COc3cc(OC)ccc3[C@H]2N2C(=O)N(c3ccc(C)cc3)C(=O)[C@@]12C ?
CHRM1 antagonist: -1; CHO-K1 Ca antag: -6; M1 PAM parental: 10; M1 PAM: 4; M1 ag parental: 0; M1 ag: -2

Results for C[C@@H]1CN([C@H](C)CO)C(=O)CCCn2nncc2CO[C@@H]1CN(C)C(=O)c1cc(-c2ccccc2)on1 ?
CHRM1 antagonist: -15; CHO-K1 Ca antag: -12; M1 PAM parental: 23; M1 PAM: 7; M1 ag parental: 2; M1 ag: -8

How did CC(=O)Nc1ccc(NC(=O)C(C)OC(=O)CCC2CCCC2)cc1 (stereo not drawn) do in these assays?
CHRM1 antagonist: -6; CHO-K1 Ca antag: 24*; M1 PAM parental: 18; M1 PAM: 7; M1 ag parental: 0; M1 ag: 2

What do the screens show for `N#CCSc1nnc(-c2sc3ccccc3c2Cl)o1`?
CHRM1 antagonist: -10; CHO-K1 Ca antag: -9; M1 PAM parental: 25; M1 PAM: 5; M1 ag parental: 2; M1 ag: -6

What do the screens show for `CCN1CCN(C(c2cccs2)C(C)NC(=S)Nc2cccc(C)c2C)CC1` (stereo not drawn)?
CHRM1 antagonist: -2; CHO-K1 Ca antag: -20; M1 PAM parental: 25; M1 PAM: -2; M1 ag parental: 2; M1 ag: -6

Results for CSc1cccc(NS(=O)(=O)c2ccc3c(c2)CCN3C(C)=O)c1 ?
CHRM1 antagonist: 31; CHO-K1 Ca antag: 29*; M1 PAM parental: -29; M1 PAM: -15; M1 ag parental: 18*; M1 ag: -3

How did CC(C)(C)CC(C)(C)NCC(O)COc1ccc2c(c1)CCC2 (stereo not drawn) do in these assays?
CHRM1 antagonist: 49*; CHO-K1 Ca antag: 2; M1 PAM parental: 13; M1 PAM: -24; M1 ag parental: 3; M1 ag: -3

What do the screens show for `CC(=O)c1cccc(NC(=O)CCc2nnc3ccc(NCc4ccc5c(c4)OCO5)nn23)c1`?
CHRM1 antagonist: 6; CHO-K1 Ca antag: 2; M1 PAM parental: 3; M1 PAM: 0; M1 ag parental: 0; M1 ag: -3

How did CCc1ccccc1NC(=S)NC1CC2CCC(C1)N2Cc1ccco1 (stereo not drawn) do in these assays?
CHRM1 antagonist: -24; CHO-K1 Ca antag: 1; M1 PAM parental: -7; M1 PAM: 6; M1 ag parental: 0; M1 ag: -7

What do the screens show for `CC1CCN(Cc2ccc(NC(=O)CC3Oc4ccccc4NC3=O)cc2)CC1` (stereo not drawn)?
CHRM1 antagonist: 99*; CHO-K1 Ca antag: -1; M1 PAM parental: 15; M1 PAM: -32; M1 ag parental: 1; M1 ag: -12

How did CN1C[C@@H]2[C@@H]3C(=O)N(C)C(=O)[C@@H]3[C@](C)(C1=O)N2C(=O)c1ccc(C(C)(C)C)cc1 do in these assays?
CHRM1 antagonist: -4; CHO-K1 Ca antag: -10; M1 PAM parental: 11; M1 PAM: 13; M1 ag parental: 1; M1 ag: -1

What do the screens show for `O=c1[nH]c2ccccc2nc1/C=C(\O)c1cccs1`?
CHRM1 antagonist: 4; CHO-K1 Ca antag: 12; M1 PAM parental: 2; M1 PAM: -7; M1 ag parental: 15*; M1 ag: 18*

Results for CCOC(=O)C1=C[C@@H](c2ccccc2)N(S(=O)(=O)c2ccc(C)cc2)[C@H]1c1cccc(Cl)c1 ?
CHRM1 antagonist: 13; CHO-K1 Ca antag: 3; M1 PAM parental: -4; M1 PAM: -9; M1 ag parental: 1; M1 ag: -3

What do the screens show for `CCN1CCN(Cc2cccc(Oc3ccc(Cl)cc3)c2)CC1`?
CHRM1 antagonist: 54*; CHO-K1 Ca antag: -9; M1 PAM parental: 19; M1 PAM: -21; M1 ag parental: 3; M1 ag: -8

What do the screens show for `CN(C)C=Nc1c(Br)cc(Br)c2nonc12`?
CHRM1 antagonist: 14; CHO-K1 Ca antag: 17; M1 PAM parental: 4; M1 PAM: -19; M1 ag parental: 18*; M1 ag: 45*

What do the screens show for `c1ccc(COc2ccc(OCCCN3CCCC3)cc2)cc1`?
CHRM1 antagonist: 46*; CHO-K1 Ca antag: -12; M1 PAM parental: 26; M1 PAM: -21; M1 ag parental: 3; M1 ag: -10

How did CN(CCOc1ccc(Cl)cc1)C(=O)c1cccc(S(=O)(=O)N2CCN(Cc3ccccc3)CC2)c1 do in these assays?
CHRM1 antagonist: 40*; CHO-K1 Ca antag: 11; M1 PAM parental: -12; M1 PAM: -15; M1 ag parental: 13; M1 ag: 0

Results for COc1ccc(NC(=O)Nc2ccc3c(c2)N(C)C(=O)CS3)cc1Cl ?
CHRM1 antagonist: 23; CHO-K1 Ca antag: 28*; M1 PAM parental: -2; M1 PAM: -10; M1 ag parental: 7; M1 ag: 3

How did Cc1cccc(NC(=O)C2CCN(S(=O)(=O)c3c(C)noc3/C=C/c3ccco3)CC2)n1 do in these assays?
CHRM1 antagonist: 5; CHO-K1 Ca antag: -5; M1 PAM parental: 15; M1 PAM: -3; M1 ag parental: 4; M1 ag: -3

Results for COc1cc(/C=C/C(=O)OCC(=O)Nc2ccc([N+](=O)[O-])cc2)ccc1O ?
CHRM1 antagonist: 5; CHO-K1 Ca antag: -14; M1 PAM parental: 12; M1 PAM: -6; M1 ag parental: 19*; M1 ag: 25*
